LASV entry inh: inhibitors of Lassa virus binding or cell entry; Lassa virus pseudotype entry inhibition, cell reporter; Potency, µM (titrated, usually from 37.9 µM), inactives show at the top dose activity change, negative = inhibition, usual class: inhibitors; 300,000 compounds, 1.2% hits; calls by dose curve; tested in HEK293 cells; further: potency means the concentration at half of the fitted maximal effect; nearly all actives have a fitted effect of over 50% in size
MARV entry inh: Marburg virus entry inhibition | Marburg virus pseudotyped entry inhibition, cell reporter | AID 540276 | Potency, µM (titrated, usually from 37.8 µM), without a hit: at the highest dose activity change, negative = inhibition, usual class: inhibitors | 300,000 compounds, 1.8% hits; calls by dose curve; tested in HEK293 cells; further: potency means the concentration at half of the fitted maximal effect
HCV inhibitor: HCV inhibition | Huh7.5.1 HCVcc-Cre infection, luciferase reporter, 44 h | Potency, µM (series often up to 41.8 µM), for inactives: at the top dose activity change, negative = inhibition, actives largely listed as inhibitors | 340,000 compounds, 3.4% hits; active means well fitted inhibition curve with a large enough effect; inconclusive means small, poorly fitted or top-dose-only effect, or another doubt; inactive means no such curve, though single readings can be large or run the other way; further: potency means the concentration at half of the fitted maximal effect
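Seed cells (1,000/well) for 4 h; treat with compound and infect with HCVcc-Cre, moi about 0.5. Incubate 44 h, then detect luciferase activity.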
FMDV inh: blocks foot and mouth disease virus. FMDV antiviral cell-based qHTS. Potency, µM (highest dose often 57.9 µM), for the others: at the top dose activity change, negative = inhibition, usual class: inhibitors. 410,000 compounds, 1.2% hits. AID 1159524; calls by dose curve; tested in HEK293T cells; further: read-out not given here; potency means the concentration at half of the fitted maximal effect; nearly all actives have a fitted effect of over 45% in size
HCMV inh: blocks human cytomegalovirus replication | HFF cells, HCMV-luciferase reporter, 72 h; active compounds read low | activity change, negative = inhibition, % at 57.5 µM | 410,000 compounds, 4.5% hits; in the data active means activity change below about -60%; inconclusive means no clear call, values can overlap the other calls; inactive means above about -39%
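Two-dose cell screen: HFF monolayers treated with compounds and infected with luciferase-expressing HCMV at 1 PFU/cell, 72 h at 37C, then lysed for luciferase measurement.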
An asterisk follows results filed as active; ? = inconclusive; / = no result given; ! = not confirmed by another sample; [ ] = another dose, or the depositor's remark. Rows were chosen to be rich in hits. Some 7.9% of all compounds tested hit in one or more screens of this group. On the % scale 0 is the no-effect control and ±100 the full control effect.

SMILES	LASV entry inh	MARV entry inh	HCV inhibitor	FMDV inh	HCMV inh
COc1ccc(OC)c(CNC(=O)c2ccccc2NC(=O)c2nsc3ccccc23)c1	1.4%[46.1 µM]	/	/	-23.1%	23.5
C[C@@H]1CN([C@H](C)CO)C(=O)Cc2cc(NC(=O)Nc3ccccc3)ccc2O[C@@H]1CN(C)Cc1ccc2c(c1)OCO2	/	/	3.55µM*	?	15.2
O=C(/C=C/c1ccc(Cl)cc1)N1CCC(c2nc3ccccc3o2)CC1	-1.4%[46.1 µM]	?	/	7.1%	-28.3
CC(=O)c1ccc(-c2cnc3c(NC=O)cc(-c4ccc(S(C)(=O)=O)cc4)cn23)cc1	/	/	/	-18.5%	25.1
CCOc1ccc(N2CC(NC(=O)C3CCCC3)CC2=O)cc1 (stereo unspecified)	8.0%[46.1 µM]	/	/	-7.8%	32.9
COc1ccc2nc(SCC(=O)N3CCCCCC3)c(C#N)cc2c1	-2.7%	17.2%	6.31µM*	17.4%	18.5
O=C(Cc1ccc(Cl)cc1)Nc1ccccc1N1CCN(C(=O)c2ccccc2)CC1	/	/	?	35.5µM*	?
Cc1ccc(Cn2ncc3c(N4CCN(CC#N)CC4)ncnc32)cc1	-23.8%	?	?	31.6µM*	-10.9
CCOc1ccc(/C=C/c2c([N+](=O)[O-])c(=O)n(C)c(=O)n2C)cc1	?	?	9.6%	-29.3%	-75.4*
CC(=O)Nc1cc(-c2ccc(N3CCN(C)CC3)cc2)cn2c(-c3ccccc3)cnc12	/	/	/	-7.8%	-60.3*
COCCCN1C(=O)c2ccc(C(=O)Nc3ccc(C)cc3C)cc2C1=O	/	/	-1.4%	13.6%	-92.4*
O=C(Nc1ccc(N2CCCCC2)cc1)c1ccccc1	7.3µM*	?	?	/	40.0
Cc1nc(N)sc1-c1csc(Nc2cccc(O)c2)n1	1.1%	15.5%	?	-28.3%	70.4
CC(=O)Nc1ccc(NC(=O)C2CCCN2C(=O)Nc2ccccc2[N+](=O)[O-])cc1 (stereo unspecified)	11.6%	-1.7%[46.1 µM]	2.2%	-10.5%	1.5
O=C(Nc1ccccc1Br)C1CCCN(S(=O)(=O)c2cccc3nsnc23)C1 (stereo unspecified)	2.2%[46.1 µM]	1.6%[46.1 µM]	/	?	-22.3
CCn1c(NCc2ccco2)nc2c1c(=O)n(C)c(=O)n2C	16.8%	-0.3%	6.7%	-21.9%	23.5
Cc1ccc(CNC(=O)CCCCn2c(=O)c3ccccc3n(Cc3c(C)cc(C)cc3C)c2=O)cc1	13.2%[46.1 µM]	9.1%[46.1 µM]	/	-20.9%	11.7
Fc1ccccc1/C=C/c1ccc2ccccc2n1	2.51µM*	?	-14.5%	10µM*	-10.3
Cc1ccc(/C=C/c2nc3ccccc3s2)s1	6.31µM*	?	-8.1%	?	?
COc1ccc(CN2C(=O)C(n3c(C)ccc3C)c3ccccc32)cc1 (stereo unspecified)	/	/	/	/	-7.3
Cc1ccc(Nc2cc(C)nn2-c2nc(C)cc(=O)[nH]2)cc1	1.58µM*	2.82µM*	?	3.55µM*	/
CCOC(=O)c1ccc(NC(=O)CCC(=O)N2CCSc3ccccc32)cc1	-21.6%[46.1 µM]	/	/	-8.5%	?
CCOc1ccc(CN(C(=O)c2cc(=O)c3cc(Cl)ccc3o2)C2CCS(=O)(=O)C2)cc1 (stereo unspecified)	13.0%[46.1 µM]	-13.2%[46.1 µM]	/	-17.7%	25.4
COc1ccc(CCNC(=O)Cn2cc(S(=O)(=O)Cc3ccc(F)cc3)c3ccccc32)cc1OC	-8.1%[46.1 µM]	/	/	-18.9%	0.0
Cc1ccc(CSc2nnc([C@@H](N)C(C)C)o2)cc1	-0.6%[46.1 µM]	-1.7%[46.1 µM]	/	-3.6%	17.8
SMILES	LASV entry inh	MARV entry inh	HCV inhibitor	FMDV inh	HCMV inh
Cc1cccc(N2CCN(S(=O)(=O)c3ccc4c(c3)CC(C)N4C(=O)C3CC3)CC2)c1C (stereo unspecified)	/	/	?	?	-61.3*
CCn1c(C)nc2cc(C(=O)NNC(=S)Nc3ccc(Cl)cc3)ccc21	/	/	0.5%	16.3%	-27.8
COc1cc(/C=C2/SC(=S)N(Cc3ccccc3)C2=O)ccc1OCC(=O)O	-21.9%[46.1 µM]	?	-4.1%	?	-34.9
CCN(CC)CCOC(=O)C1(C2CCCCC2)CCCCC1	?	12.6µM*	1.4%[8.37 µM]	0.0%	-4.7
O=C1/C(=C/c2cccnc2)CCc2c1[nH]c1ccccc21	-22.5%	?	-29.0%	37.4%	-76.3*
Cc1ccc(/C=C/C(=O)NCc2cccs2)cc1	2µM*	-2.2%	-13.6%	44.4%	48.4
CNC(=S)N/N=C(\C)c1ccc(N2CCOCC2)cc1	/	/	-15.3%	37.1%	-99.3*
COc1ccc(CC(=O)Nc2ccncc2Cl)cc1	/	/	6.31µM*	?	-92.4*

Compound activity from PubChem BioAssay.
